Calls of active or inactive are those of the source. Where a call stands in place of a potency, no number is given. Unless noted, the call rests on the fitted dose curve; in most records, active means well fitted curve in the direction sought with a large enough effect in the repeat runs; inconclusive means weak or mixed curves; inactive means no such curve, though single readings can be large; an effect the other way counts as inactive or inconclusive.
Tests used:
[1] = qHTS assay for identifying genotoxic compounds that show differential cytotoxicity against isogenic chicken DT40 cell lines with known DNA damage response pathways - Rev3 mutant cell line (AID 743014); further: nearly all actives have a fitted effect of over 55% in size; further: potency means the concentration at half of the fitted maximal effect
[2] = qHTS assay to identify small molecule antagonists of the androgen receptor (AR) signaling pathway - cell viability counter screen (AID 743033; further: nearly all actives have a fitted effect of over 45% in size)
[3] = qHTS assay to identify small molecule antagonists of the androgen receptor (AR) signaling pathway using the MDA cell line - cell viability counter screen (AID 743041; further: nearly all actives have a fitted effect of over 45% in size; further: potency means the concentration at half of the fitted maximal effect)
In short: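 Cells were plated at 3,000 per well and left 5 h. Compounds in DMSO were then pinned in, followed by R1881. After 16 h at 37C, CellTiter-Fluor fluorescence gave viability.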

[4] = qHTS assay to identify small molecule antagonists of the thyroid receptor (TR) signaling pathway - cell viability counter screen (AID 743064); further: nearly all actives have a fitted effect of over 50% in size; further: potency means the concentration at half of the fitted maximal effect
In short: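 Plate GH3.TRE-Luc cells; incubate 4 h at 37 °C; add compound, then T3 to 1 nM final; incubate 23.5 h; add CellTiter-Fluor; incubate 30 min at 37 °C, 5% CO2; read fluorescence.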

[5] = qHTS assay to identify small molecule antagonists of the thyroid receptor (TR) signaling pathway (AID 743065); further: nearly all actives have a fitted effect of over 55% in size; further: potency means the concentration at half of the fitted maximal effect
In short: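 Antagonism measured as loss of luciferase signal in GH3 cells stably carrying a TRE-luciferase reporter, co-treated with compound and T3 (1 nM final) for 23.5 h at 37 C. Viability was read in the same well by CellTiter-Fluor.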

[6] = tested on: thyroid hormone receptor (rat, GH3 cells); assay: qHTS assay to identify small molecule agonists of the thyroid receptor (TR) signaling pathway (AID 743066; calls by dose curve)
[7] = qHTS assay to identify small molecule antagonists of the estrogen receptor alpha (ER-alpha) signaling pathway - cell viability counter screen (AID 743074; calls by dose curve;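 further: HEK293 cells carrying ER-alpha-UAS-bla reporter stimulated with 17beta-estradiol; nearly all actives have a fitted effect of over 45% in size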)
[8] = qHTS assay to identify small molecule antagonists of the estrogen receptor alpha (ER-alpha) signaling pathway using the BG1 cell line - cell viability counter screen (AID 743081);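 further: compound given together with 17beta-estradiol as the ER stimulus; series mostly up to about 70 µM; nearly all actives have a fitted effect of over 45% in size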
Aromatase (Homo sapiens) = Aromatase (Homo sapiens) (UniProt P11511); assay: qHTS assay to identify aromatase inhibitors (AID 743083); further: nearly all actives have a fitted effect of over 55% in size; further: potency means the concentration at half of the fitted maximal effect
Sequence of Aromatase (Homo sapiens) (P11511 whole entry, looked up): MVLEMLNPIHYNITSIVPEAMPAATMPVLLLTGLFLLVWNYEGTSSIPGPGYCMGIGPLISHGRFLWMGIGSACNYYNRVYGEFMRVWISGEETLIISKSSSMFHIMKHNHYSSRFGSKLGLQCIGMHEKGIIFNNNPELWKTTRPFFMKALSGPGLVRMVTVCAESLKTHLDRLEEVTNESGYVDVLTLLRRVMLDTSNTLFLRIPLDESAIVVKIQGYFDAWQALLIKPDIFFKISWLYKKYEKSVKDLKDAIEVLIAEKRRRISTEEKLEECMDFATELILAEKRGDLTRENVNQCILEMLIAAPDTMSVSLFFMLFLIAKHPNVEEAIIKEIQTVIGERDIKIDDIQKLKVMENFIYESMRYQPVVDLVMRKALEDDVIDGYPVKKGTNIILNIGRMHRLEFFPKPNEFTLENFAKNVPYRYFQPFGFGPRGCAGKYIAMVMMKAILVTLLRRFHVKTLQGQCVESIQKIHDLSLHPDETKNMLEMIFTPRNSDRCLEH

[9] = qHTS assay for identifying genotoxic compounds that show differential cytotoxicity against isogenic chicken DT40 cell lines with known DNA damage response pathways - wild type cell line (AID 743012); further: nearly all actives have a fitted effect of over 60% in size; further: potency means the concentration at half of the fitted maximal effect
In short: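 First, wild type DT40 cells were plated at 300 per well and equilibrated about 0.5 h at 37 C/5% CO2. Next, compounds in DMSO were added and exposure lasted 40 h. Finally, CellTiter-Glo was added for 30 min at room temperature and luminescence recorded.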

[10] = target: Estrogen receptor (Homo sapiens) (UniProt P03372); assay: qHTS assay to identify small molecule antagonists of the estrogen receptor alpha (ER-alpha) signaling pathway (AID 743069; active means well fitted curve in the direction sought with a large enough effect in the signal ratio in the repeat runs, not every such curve was filed as active; inconclusive means weak or mixed curves, or effect the other way; inactive means no such curve, though single readings can be large or run the other way; the % refers to the signal ratio; further: potency means the concentration at half of the fitted maximal effect)
Sequence of Estrogen receptor (Homo sapiens) (P03372 whole entry, looked up): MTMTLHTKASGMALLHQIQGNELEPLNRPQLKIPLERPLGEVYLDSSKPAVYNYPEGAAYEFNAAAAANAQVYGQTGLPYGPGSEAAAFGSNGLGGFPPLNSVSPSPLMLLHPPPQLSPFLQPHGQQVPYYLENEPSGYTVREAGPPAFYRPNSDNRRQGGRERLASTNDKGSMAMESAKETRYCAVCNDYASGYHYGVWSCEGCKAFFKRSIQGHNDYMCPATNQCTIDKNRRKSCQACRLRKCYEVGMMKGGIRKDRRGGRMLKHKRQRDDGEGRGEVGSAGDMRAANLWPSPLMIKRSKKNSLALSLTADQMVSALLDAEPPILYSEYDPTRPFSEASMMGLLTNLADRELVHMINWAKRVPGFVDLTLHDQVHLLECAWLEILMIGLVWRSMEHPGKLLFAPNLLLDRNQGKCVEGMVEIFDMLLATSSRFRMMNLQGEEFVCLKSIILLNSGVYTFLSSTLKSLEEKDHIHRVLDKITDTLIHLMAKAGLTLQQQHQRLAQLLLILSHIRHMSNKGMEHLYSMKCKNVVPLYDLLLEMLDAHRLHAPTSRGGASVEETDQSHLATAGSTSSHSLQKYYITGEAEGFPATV
In short: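 ER-alpha-UAS-bla GripTite HEK293 line; 2% charcoal-stripped FBS overnight; plated, 4 hr 37C/5% CO2; cpd in DMSO + 17beta-estradiol, 18 hr 37C; LiveBLAzer B/G FRET substrate 2 hr RT; fluorescence intensity.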

[11] = target: Estrogen receptor (Homo sapiens) (UniProt P03372); assay: qHTS assay to identify small molecule agonists of the estrogen receptor alpha (ER-alpha) signaling pathway (AID 743075; calls by dose curve;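 further: HEK293 GripTite cells with ER-alpha and UAS-driven beta-lactamase reporter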)
[12] = target: Estrogen receptor (Homo sapiens) (UniProt P03372); assay: qHTS assay to identify small molecule agonists of the estrogen receptor alpha (ER-alpha) signaling pathway using the BG1 cell line (AID 743079); further: nearly all actives have a fitted effect of over 20% in size; further: potency means the concentration at half of the fitted maximal effect
[13] = qHTS assay to identify small molecule antagonists of the estrogen receptor alpha (ER-alpha) signaling pathway using the BG1 cell line (AID 743080; calls by dose curve;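 further: BG1 cells stimulated with 17beta-estradiol alongside compound; nearly all actives have a fitted effect of over 25% in size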; further: potency means the concentration at half of the fitted maximal effect)
In short: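 Readout is ONE-Glo luminescence, taken 30 min at room temperature after reagent addition, preceded by a CellTiter-Fluor viability read; BG1-Luc-4E2 cells had received compound and 17beta-estradiol for 21.5 h at 37 C.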

[14] = qHTS assay for identifying genotoxic compounds that show differential cytotoxicity against isogenic chicken DT40 cell lines with known DNA damage response pathways - Rad54/Ku70 mutant cell line (AID 743015); further: nearly all actives have a fitted effect of over 60% in size; further: potency means the concentration at half of the fitted maximal effect
[15] = target: Androgen receptor (Homo sapiens) (UniProt P10275); assay: qHTS assay to identify small molecule antagonists of the androgen receptor (AR) signaling pathway (AID 743035; active means well fitted inhibition curve with a large enough effect in the signal ratio in the repeat runs, not every such curve was filed as active; inconclusive means weak or mixed curves, or effect the other way; inactive means no such curve, though single readings can be large or run the other way; the % refers to the signal ratio)
Sequence of Androgen receptor (Homo sapiens) (P10275 whole entry, looked up): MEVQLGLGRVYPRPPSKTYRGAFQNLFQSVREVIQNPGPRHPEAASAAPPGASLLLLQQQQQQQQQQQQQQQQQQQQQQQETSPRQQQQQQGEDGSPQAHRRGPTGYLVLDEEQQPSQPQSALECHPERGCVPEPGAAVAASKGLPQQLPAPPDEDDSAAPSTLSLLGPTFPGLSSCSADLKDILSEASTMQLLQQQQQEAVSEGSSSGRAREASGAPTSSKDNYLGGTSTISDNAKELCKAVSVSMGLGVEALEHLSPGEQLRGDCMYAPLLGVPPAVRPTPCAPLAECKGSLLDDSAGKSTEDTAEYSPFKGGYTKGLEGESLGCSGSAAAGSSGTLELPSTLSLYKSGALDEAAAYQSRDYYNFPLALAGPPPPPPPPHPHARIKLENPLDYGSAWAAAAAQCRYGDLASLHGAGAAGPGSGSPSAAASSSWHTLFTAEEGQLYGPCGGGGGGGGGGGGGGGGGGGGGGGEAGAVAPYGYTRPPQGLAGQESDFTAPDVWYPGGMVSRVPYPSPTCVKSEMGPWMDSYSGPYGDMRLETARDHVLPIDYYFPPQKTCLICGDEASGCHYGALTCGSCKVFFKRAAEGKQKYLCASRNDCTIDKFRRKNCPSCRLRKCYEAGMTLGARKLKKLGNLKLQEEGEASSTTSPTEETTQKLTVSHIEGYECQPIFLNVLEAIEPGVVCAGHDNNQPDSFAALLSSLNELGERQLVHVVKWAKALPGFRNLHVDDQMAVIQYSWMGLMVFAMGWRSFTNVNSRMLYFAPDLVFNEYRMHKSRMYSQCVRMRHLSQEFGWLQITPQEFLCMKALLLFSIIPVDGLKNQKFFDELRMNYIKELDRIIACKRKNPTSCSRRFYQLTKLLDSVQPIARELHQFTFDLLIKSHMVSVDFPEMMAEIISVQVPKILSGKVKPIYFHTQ
In short: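 Beta-lactamase FRET read (2 h RT incubation with LiveBLAzer B/G) following 16 h of compound plus R1881 treatment of AR-UAS-bla HEK293 cells, which had been pre-incubated 4 h at 37C.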

[16] = target: Androgen receptor (Homo sapiens) (UniProt P10275); assay: qHTS assay to identify small molecule agonists of the androgen receptor (AR) signaling pathway (AID 743036; active means well fitted activation curve with a large enough effect in the signal ratio in the repeat runs, with a control signal flat, not every such curve was filed as active; inconclusive means weak or mixed curves, or effect the other way; inactive means no such curve, though single readings can be large or run the other way; the % refers to the signal ratio)
In short: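 Reporter line: GeneBLAzer AR-UAS-bla-GripTite (HEK293). Steps: plate cells, 4 h rest, add compounds, 16 h at 37C, add LiveBLAzer B/G substrate, 2 h at RT, read fluorescence.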

[17] = target: Androgen receptor (Homo sapiens) (UniProt P10275); assay: qHTS assay to identify small molecule antagonists of the androgen receptor (AR) signaling pathway using the MDA cell line (AID 743042; further: nearly all actives have a fitted effect of over 55% in size)
In short: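 Antagonist mode: compounds plus R1881 agonist added to MDA-kb2 AR-luc cells, incubated 16 h at 37C. Luciferase reporter luminescence quantified, with multiplexed CellTiter-Fluor readout for cell viability.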

SMILES	Potency [1]	Potency [2]	Potency [3]	Potency [4]	Potency [5]	Potency [6]	outcome [7]	Potency [8]	Potency (Aromatase (Homo sapiens))	Potency [9]	Potency [10]	Potency [11]	Potency [12]	Potency [13]	Potency [14]	Potency [15]	outcome [16]	Potency [17]
CC(C)c1ccccc1C(C)C	inactive	inactive	inactive	54.5 µM (active)	61.2 µM (active)	inactive	inactive	inactive	inactive									
O=C=NC1CCC(CC2CCC(N=C=O)CC2)CC1 (configuration not stated)	54.5 µM (active)	inactive	6.86 µM (active)	inactive	inactive	inactive	inactive		inactive									
CC(=O)OC/C=C/c1ccccc1	inactive	inactive	inactive		inactive	inactive	inactive	inactive	inactive	inactive								
CC[C@H](C)[C@@H](C(=O)O)n1sc2ccccc2c1=O			inactive	inactive	inactive	inactive	inactive	inactive	inactive	inactive	inactive	inactive	inactive	inactive				
CCCCC(CC)COCCCN (configuration not stated)	60.4 µM (active)		inactive			inactive	inactive	inactive	inactive		inactive	inactive		inactive				
O=C(O)C1CCC(C(=O)O)CC1 (configuration not stated)	60.9 µM (active)			inactive	inactive	inactive	inactive	inactive	inactive		inactive	inactive	inactive	inactive	68.4 µM (active)			
CCOc1nc2cccc(C(=O)O)c2n1Cc1ccc(-c2ccccc2-c2nn[nH]n2)cc1	inactive	inactive	inactive	29.8 µM (active)	29.8 µM (active)		inactive	inactive	inactive		0.425 µM [inconclusive] (active)	inactive	0.0376 µM (active)	2.66 µM (active)		inactive	inactive	inactive
CC(O)C1CCCCC1 (configuration not stated)	inactive	inactive	inactive	inactive	inactive	inactive		inactive	inactive						inactive			
N#Cc1cc2ccccc2c2ccccc12			inactive		inactive	inactive	inactive	inactive	inactive			inactive	inactive	inactive	inactive			
CCC(=O)OC(C)(C)C1CC=C(C)CC1 (configuration not stated)	48.6 µM (active)	inactive	inactive	inactive	inactive	inactive		inactive	inactive			inactive		inactive				
CCc1nn(C2CCCCC2)c2cc(C3(C#N)CCC(C(=O)O)CC3)ccc12 (configuration not stated)			inactive	34.4 µM (active)	61.1 µM (active)		inactive	inactive	38.6 µM (active)		13.8 µM [inconclusive] (active)		inactive	inactive				
CN1CCN(C2=Nc3cc(Cl)ccc3Nc3ccccc32)CC1	26.6 µM (active)	inactive	inactive	13.3 µM (active)	23.7 µM (active)		inactive	inactive	inactive			inactive		inactive	26.6 µM (active)			
CC(C)CC=O	inactive	inactive	inactive		inactive	inactive	inactive	inactive	inactive	inactive	inactive	inactive	inactive	inactive				
CCOC(=S)SSC(=S)OCC	inactive	inactive	inactive	inactive	inactive	inactive	inactive	inactive	inactive	inactive	inactive	inactive	inactive	inactive				
CC(=O)N(O)CCCCCNC(=O)CCC(=O)N(O)CCCCCNC(=O)CCC(=O)N(O)CCCCCN	inactive	inactive	inactive	inactive	inactive	inactive	inactive	inactive	inactive		inactive	inactive	inactive	inactive	inactive		inactive	
CC1(C)CCC(C)(C)c2cc(NC(=O)c3ccc(C(=O)O)cc3)ccc21		inactive			21.1 µM (active)	inactive	inactive	inactive		26.6 µM (active)					23.7 µM (active)			
O=CNc1ccccc1		inactive	inactive	inactive	inactive	inactive	inactive	inactive	inactive	inactive					inactive			
C1=Cc2ccccc2C1	inactive	inactive	inactive	inactive	inactive	inactive	inactive	inactive	inactive		inactive	inactive		inactive	inactive			
C#CCOC(=O)[C@@H](C)Oc1ccc(Oc2ncc(Cl)cc2F)cc1	inactive	inactive	inactive	inactive			inactive	inactive	inactive			inactive	inactive	inactive				

SMILES	Potency [1]	Potency [2]	Potency [3]	Potency [4]	Potency [5]	Potency [6]	outcome [7]	Potency [8]	Potency (Aromatase (Homo sapiens))	Potency [9]	Potency [10]	Potency [11]	Potency [12]	Potency [13]	Potency [14]	Potency [15]	outcome [16]	Potency [17]
Nc1cnn([C@@H]2O[C@H](CO)[C@@H](O)[C@H]2O)c(=O)n1		inactive	inactive	inactive	inactive	inactive	inactive	inactive	inactive	27.3 µM (active)		inactive	inactive	inactive				
CCCCC(CC)(CO)CO		inactive	inactive	inactive	inactive	inactive	inactive	inactive	inactive	inactive					inactive			
Oc1ccc2c(c1)OCO2	54 µM (active)	inactive	inactive	inactive		inactive	inactive	inactive	inactive	54 µM (active)				inactive				
CCCCCCCC/C=C\CCCCCCCC(N)=O	inactive	inactive	inactive		inactive	inactive	inactive	inactive	inactive	inactive						inactive	inactive	inactive
CN(C)C/C=C(/c1ccc(Br)cc1)c1cccnc1			inactive	10.6 µM (active)		inactive	inactive		inactive									
CC(=O)O[C@H]1C[C@@H]2CC[C@@H]3[C@H](CC[C@@]4(C)[C@H]3C[C@H]([N+]3(C)CCCCC3)[C@@H]4OC(C)=O)[C@@]2(C)C[C@@H]1N1CCCCC1	inactive	inactive	inactive				inactive	inactive	inactive	inactive	inactive	inactive	33.5 µM (active)	inactive				
Cl/C(=C\n1cncn1)c1ccc(Cl)cc1Cl	inactive	inactive		inactive		inactive	inactive	inactive		inactive								
O=C(O)Cc1cc(I)c(Oc2ccc(O)c(I)c2)c(I)c1	inactive	inactive	inactive	inactive			inactive	inactive	inactive	inactive								
CC(=O)O[C@@H]1C(=O)O[C@@H]2[C@H]1OC(=O)[C@@H]2OC(C)=O		inactive	inactive	inactive	inactive	inactive	inactive	inactive	inactive		inactive	inactive		inactive	26.6 µM (active)			
O=C(O)C(c1ccc(Cl)cc1)c1ccc(Cl)cc1	inactive	inactive	inactive	inactive	inactive	inactive	inactive	inactive		inactive		inactive		inactive				
CN(C)CC[C@@H](c1ccc(Br)cc1)c1ccccn1		inactive	inactive				inactive	inactive			inactive	inactive	inactive	inactive				
O=C(O)[C@@H]1[C@H]2C[C@H]3c4[nH]c5ccccc5c4CCN3C[C@@H]2CC[C@@H]1O	inactive	inactive	inactive	inactive		inactive	inactive	inactive	inactive		inactive	inactive	inactive			inactive		inactive
Cn1c(N)nc2nc[nH]c2c1=O	inactive	inactive	inactive	inactive	inactive	inactive	inactive	inactive	inactive									
CCCC(=O)OCC		inactive	inactive		inactive	inactive	inactive	inactive	inactive		inactive	inactive	inactive	inactive	68.6 µM (active)			
O=C(Nc1ccccc1)OCC(CN1CCCCC1)OC(=O)Nc1ccccc1 (configuration not stated)	inactive		inactive	10.1 µM (active)	10.1 µM (active)	inactive	inactive	inactive	inactive	inactive	inactive	inactive	inactive	inactive				
C[C@H](CCC(=O)O)[C@H]1CC[C@H]2[C@@H]3[C@H](O)C[C@@H]4C[C@H](O)CC[C@]4(C)[C@H]3CC[C@]12C	inactive	inactive	inactive	inactive	inactive	inactive	inactive	inactive	inactive	inactive	inactive	inactive	inactive	inactive				
CCCc1ccccc1	inactive	inactive	inactive	inactive	inactive	inactive	inactive	inactive	inactive		inactive	inactive	inactive	inactive	inactive			
O=S1(=O)N=C(O)c2ccccc21	inactive		inactive	inactive			inactive	inactive	inactive									

Source: PubChem BioAssay (Tox21)
